tim23-1 inh – growth inhibitors of tim23-1 mutant yeast, primary screen, luminescence, uHTS; S. cerevisiae tim23-1 growth, BacTiter-Glo luminescence, 24 h; inhibition, % at 20 µM; 1.3% of 330,000 active; AID 463212, 2010;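 active = growth inhibition of the mutant yeast at or above 50%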;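 also: temperature-sensitive mutant grown at 25 °C; plate controls were DMSO-treated mutant yeast for no effect and medium wells lacking yeast for full effect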
SKKanGAS inh – S. pyogenes SKKanGAS growth inhibitors in kanamycin, primary screen, streptokinase expression inhibitor project, SKKanGAS strain, BacTiter-Glo luminescence; 6 h; inhibition, % at 7.5 µM; 1.3% of 300,000 active;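 active = mean replicate score, as percent of positive control median, at least 50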;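 also: strain carries kanamycin resistance gene driven by streptokinase promoter and grows in 40 µg/ml kanamycin; loss of luminescence reflects streptokinase promoter inhibition or plain growth inhibition; 0% = median of DMSO wells and 100% = positive control at its reference dose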
tim10-1 inh – growth inhibitors of tim10-1 mutant yeast, primary screen, luminescence, uHTS; 2.2% of 330,000 active; inhibition, % at 20 µM; S. cerevisiae tim10-1 ts strain growth, BacTiter-Glo, 24 h; AID 463190, 2010;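 active = inhibition of at least 40%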;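 also: mutant grown at 25 °C; 0% = DMSO wells with yeast and 100% = wells holding no yeast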
PfHsp90 set2 – growth inhibition of PfHsp90-expressing yeast, primary screen, antimalarial PfHsp90 inhibitor project, S. cerevisiae, BacTiter-Glo luminescence, single point, set 2 | BacTiter-Glo ATP, 48 h; yeast lacking PDR1 and PDR3 efflux regulators | inhibition, % at 9.4 µM | 0.32% of 310,000 active;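 active = every replicate shows inhibition above about 80%, whatever the replicate mean, limit read from the data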;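 also: 0% = DMSO neutral controls and 100% = 20 µM radicicol positive controls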
TIM10 inh – growth inhibitors of isogenic TIM10 control yeast, primary screen, counter-screen for tim10-1 yeast inhibitor project, luminescence, uHTS. 1.4% of 330,000 active. inhibition, % at 10 µM. S. cerevisiae TIM10 strain growth, BacTiter-Glo luminescence, 24 h;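 active = inhibition of 40% or more at the single tested concentration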;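 also: wild-type TIM10 isogenic control strain grown at permissive 25 °C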
tim10-1 confirm – growth inhibitors of tim10-1 mutant yeast, confirmation, single concentration, luminescence, S. cerevisiae. shares compounds with tim10-1 inh. S. cerevisiae tim10-1 ts strain growth, BacTiter-Glo, 24 h. inhibition, % at 20 µM. 56% of 7,400 active. AID 463213, 2010;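 active = inhibition of yeast growth at or above a set limit in either of two repeat tests at 20 µM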;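 also: tim10-1 mutant grown at permissive 25 °C to find synthetic lethal compounds; 0% = DMSO yeast wells and 100% = medium wells without yeast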
* hit, by the source's call; u = inconclusive; x = not tested or not shown. Hits are enriched below; roughly 4.4% of the tested compounds scored in any of these assays.

SMILES | tim23-1 inh | SKKanGAS inh | tim10-1 inh | PfHsp90 set2 | TIM10 inh | tim10-1 confirm
Cc1ccc2c(c1)CCCN2C(=O)c1cc2ccccc2oc1=O | 49 | 0 | 43* | 9 | 24 | 44*
N#Cc1cc(C(=O)c2ccccc2OCC(=O)Nc2ccccc2Cl)cn(C2CCCCC2)c1=O | 26 | 2 | 43* | -22 | 8 | 18
Cc1ccc(Cl)c(OCC(=O)NC2CCN(Cc3ccccc3)CC2)c1 | -2 | -2 | 68* | x | -25 | -49
Nc1c(-c2ccccc2)nc(Cl)nc1-c1ccccc1 | 11 | -4 | 24 | x | 14 | x
O=C(O)C(C1CCCCC1)C1(O)CCCC1 (stereo not drawn) | x | x | x | -2 | x | x
S=c1nc(-c2ccccc2)[nH]c2ccc(Br)cc12 | 26 | 2 | 43* | -14 | 37 | 15
COc1cc(/C=C(\C#N)C(=O)NCc2cccs2)ccc1O | 30 | 3 | 42* | -10 | 28 | 28
Cc1cc(C(=O)C(C)OC(=O)c2ccc(NC(=O)CC#N)cc2)c(C)n1-c1ccccc1 (stereo not drawn) | 34 | 17 | 42* | -22 | 26 | 19
Cc1ccc(/C=N/Nc2ncc(Cl)cc2Cl)s1 | 30 | -6 | 42* | -7 | 19 | 17
COc1ccc(Br)cc1[C@H]1[C@@H]2C=CCC[C@@]2(C)C(=O)N1Cc1ccccc1 | 6 | u | 44* | -25 | 7 | 37*
C=CCn1c(-c2cccc3ccccc23)n[nH]c1=S | 22 | -4 | 28 | 7 | 36 | x
Cc1ccc2[nH]c(C)c(/C=C/c3cc[n+](C)cc3)c2c1 | 27 | -9 | 51* | 14 | 33 | 23
N#CC(C#N)=C1NC2(CCCCC2)Cc2ccccc21 | 12 | -6 | 20 | -24 | 24 | x
CC(=O)O[C@]1(C(C)=O)CC[C@H]2[C@@H]3C=CC4=CC(=O)C=C[C@]4(C)[C@H]3CC[C@@]21C | 34 | 2 | 40* | -11 | 10 | 5
CCOC(=O)C1(Cc2ccc(OC)cc2)CCN(C(=O)c2cc3ccccc3[nH]2)CC1 | 27 | 15 | 41* | 15 | 24 | 29
COCc1cc(CNC(=O)C2CCC(=O)N(Cc3ccccc3OC)C2)[nH]n1 (stereo not drawn) | -11 | 2 | -20 | -5 | 4 | x
CCn1cc(CCCC(=O)NCc2ccc(OC)cc2)c2ccccc21 | 23 | 2 | 14 | -21 | 23 | x
O=C(CSc1nnc(-c2ccccc2)n1-c1ccccc1)c1cccs1 | 34 | -1 | 46* | x | 20 | 25
CCC(OC(=O)CN1C(=O)C(=O)c2ccccc21)C(=O)Nc1ccccc1OC (stereo not drawn) | 17 | -2 | 13 | -8 | -6 | x
O=C1C(Cl)=C(Nc2cccc(O)c2)C(=O)N1Cc1ccccc1 | 32 | 18 | 42* | -7 | 32 | 31*
Cc1ccccc1NC(=S)Nc1ccccn1 | 35 | -4 | 47* | -8 | 13 | -5
CC(C)Cn1c(=O)c2c(nc3n2CC(C)CN3Cc2ccccc2)n(C)c1=O (stereo not drawn) | 30 | -9 | 40* | -27 | 8 | 7
CCCN1C(=O)c2ccc(C(=O)Nc3ccccc3C(=O)O)cc2C1=O | 15 | 16 | 12 | 24 | -4 | x
COc1cccc(NCc2ccc([N+](=O)[O-])s2)c1 | 41 | 3 | 41* | 13 | 34 | 24
COc1ccc(/C(N)=N/OC(=O)C2CCCCC2)cc1OC | 22 | 7 | 37 | -9 | 16 | x
CCOC(=O)c1ccc(NC(=O)c2nc[nH]c2C(=O)NCCCCNC(=O)c2[nH]cnc2C(=O)Nc2ccc(C(=O)OCC)cc2)cc1 | 12 | x | 10 | -15 | 0 | x
CCN=C1S/C(=C\c2ccc(Sc3ccc(Cl)cc3)o2)C(=O)N1CC | -2 | -6 | 21 | -36 | 4 | x
Cc1ccccc1C(=O)c1cccn1CC(=O)NC(C)c1ccccc1 (stereo not drawn) | 28 | -4 | 25 | -3 | 0 | x
